# Test results taken from PubChem BioAssay (Tox21).
# Several values for one entry are separate records, joined by “and”; a condition that tells them apart may be missing. Equal entries are not always repeated. Results filed as inconclusive are left out. Where a call stands in place of a potency, no number is given. Activity calls are given as the source filed them. Unless noted, calls come from the whole dose curve; as a rule, active = well fitted curve in the direction sought with a large enough effect in the repeat runs; inconclusive = weak or mixed curves; inactive = no such curve, though single readings can be large; an effect the other way counts as inactive or inconclusive.
# What was measured:
# [1] = qHTS assay for small molecules that induce genotoxicity in human embryonic kidney cells expressing luciferase-tagged ATAD5 (AID 651632); note: nearly all actives have a fitted effect of over 15% in size
# How it was run: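 HEK293T cells carrying luciferase-tagged ATAD5 were given compound or DMSO vehicle and incubated 16 hr at 37C, 5% CO2. Luciferase activity was read after 30 min at room temperature with Amplite; a rise signals genotoxic stress.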
# [2] = qHTS assay for small molecule agonists of the p53 signaling pathway - cell viability (AID 651633; calls by dose curve; note: nearly all actives have a fitted effect of over 30% in size; note: potency is the fitted concentration of half-maximal effect)
# How it was run: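 p53RE-bla cells were treated with compound for 16 hours at 37 C. Cytotoxicity was then measured as CellTiter-Glo luminescence after 30 min at room temperature.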
# [3] = qHTS assay for small molecules that induce genotoxicity in human embryonic kidney cells expressing luciferase-tagged ATAD5 - cell viability (AID 651634; calls by dose curve; note: nearly all actives have a fitted effect of over 25% in size)
# How it was run: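 HEK293T cells carrying luciferase-tagged ATAD5, 2,000 cells/well, exposed to compound for 15.5 hr at 37C. Viability read as live-cell protease activity by CellTiter-Fluor fluorescence after 30 min at 37C.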
# [4] = qHTS assay to test for compound auto fluorescence at 590 nm (red) in HepG2 cells (AID 720674)
# How it was run: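 Seeding: 2,000 HepG2 cells/well, MEM/10% FBS, overnight 37 C. Dosing: compound vs DMSO. Incubation: 1 hr, 37 C, 5% CO2. Read: fluorescence 540 ex/590 em, Rose Bengal sodium as red reference.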
# [5] = qHTS assay to test for compound auto fluorescence at 535 nm (green) in HepG2 cells (AID 720675); note: potency is the fitted concentration of half-maximal effect
# [6] = qHTS assay to test for compound auto fluorescence at 460 nm (blue) in HEK293 cells (AID 720678)
# How it was run: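 Intrinsic compound fluorescence is recorded in live HEK293 cultures after overnight incubation at 37C, 5% CO2, using excitation 405 nm and emission 460 nm. Values are referenced to triamterene.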
# [7] = qHTS assay to test for compound auto fluorescence at 590 nm (red) in HEK293 cells (AID 720679)
# How it was run: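 Red autofluorescence, HEK293 cells: 2,000 cells/well; attach 4-5 hr 37C; add 23 nL cpd or DMSO; incubate o/n 37C 5% CO2; read Ex540/Em590; Rose Bengal sodium reference.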
# [8] = qHTS assay to test for compound auto fluorescence at 535 nm (green) in HEK293 cells (AID 720680)
# [9] = qHTS assay to test for compound auto fluorescence at 460 nm (blue) in HEK293 cell free culture (AID 720681)
# How it was run: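 Compounds were added to cell-free DMEM with 10% FBS and fluorescence read directly. The blue channel used 405 nm excitation and 460 nm emission, with triamterene as the reference fluorophore.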
# [10] = qHTS assay to test for compound auto fluorescence at 535 nm (green) in HEK293 cell free culture (AID 720682)
# How it was run: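 Measurement is a direct plate read of green fluorescence (485 nm in, 535 nm out) after compound addition to serum-supplemented DMEM lacking cells, with fluorescein used to express intensities.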
# [11] = qHTS assay to test for compound auto fluorescence at 590 nm (red) in HEK293 cell free culture (AID 720683)
# How it was run: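 Cell-free wells of DMEM with 10% FBS received compound, and intrinsic fluorescence was read at excitation/emission 540/590 nm. Values expressed as equivalence to Rose Bengal sodium.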
# [12] = qHTS assay to test for compound auto fluorescence at 590 nm (red) in HepG2 cell free culture (AID 720684)
# How it was run: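 Compounds are added to culture medium (MEM, 10% FBS) lacking cells, then fluorescence is read at excitation 540 nm, emission 590 nm, with Rose Bengal sodium as the equivalency standard.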
# [13] = qHTS assay to test for compound auto fluorescence at 460 nm (blue) in HepG2 cell free culture (AID 720685)
# How it was run: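 Compound (23 nL) or DMSO pinned into cell-free MEM with 10% FBS; blue fluorescence read at 405/460 nm excitation/emission, expressed as auto-fluorescence equivalency to triamterene.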
# [14] = qHTS assay to test for compound auto fluorescence at 535 nm (green) in HepG2 cell free culture (AID 720686)
# [15] = qHTS assay to test for compound auto fluorescence at 460 nm (blue) in HepG2 cells (AID 720687)
# How it was run: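 HepG2 cells in MEM with 10% FBS, attached overnight at 37 C, were exposed to compound or DMSO for 1 hr at 37 C, 5% CO2. Blue fluorescence was read at 405/460 nm, with triamterene as reference fluorophore.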
# [16] = target: Glucocorticoid receptor (Homo sapiens) (UniProt P04150); assay: qHTS assay to identify small molecule agonists of the glucocorticoid receptor (GR) signaling pathway (AID 720691; active = well fitted activation curve with a large enough effect in the signal ratio in the repeat runs, not every such curve was filed as active; the % refers to the signal ratio); settings: GR-bla HeLa, beta-lactamase reporter ratio, 18 h; activation: at 62.4 µM (top of the series)
# How it was run: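 GR-bla HeLa cells carrying a GRE-driven beta-lactamase reporter, exposed to compounds for 18 h at 37 C. Reporter activation read as fluorescence after 2 h with LiveBLAzer B/G FRET substrate at room temperature.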
# [17] = target: Glucocorticoid receptor (Homo sapiens) (UniProt P04150); assay: qHTS assay to identify small molecule antagonists of the glucocorticoid receptor (GR) signaling pathway (AID 720692; active = well fitted inhibition curve with a large enough effect in the signal ratio in the repeat runs, not every such curve was filed as active; the % refers to the signal ratio; note: potency is the fitted concentration of half-maximal effect)
# How it was run: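 GR-bla HeLa cells carrying a GRE-driven beta-lactamase reporter received compound after 4 h plating, then dexamethasone (5 nM final). After 18 h at 37C, the FRET substrate was loaded for 2 h at room temperature and fluorescence read.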
# [18] = qHTS assay for small molecule disruptors of the mitochondrial membrane potential - cell viability (AID 720634; calls by dose curve; note: nearly all actives have a fitted effect of over 20% in size; note: potency is the fitted concentration of half-maximal effect)
# How it was run: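 HepG2 cells, 2,000 per well, attached overnight, then treated 1 hr at 37 C, 5% CO2. Viability read as ATP by CellTiter-Glo luminescence after 30 min at room temperature. Read in the same wells as the m-MPI membrane-potential dye assay.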
# [19] = qHTS assay for small molecule disruptors of the mitochondrial membrane potential (AID 720635); note: potency is the fitted concentration of half-maximal effect
# How it was run: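 HepG2 cells exposed to compound 1 hr at 37C, then Mito-MPS dye 30 min. Ratio read of aggregate (540/590 nm) versus monomer (490/535 nm) fluorescence.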
# Sequence of Glucocorticoid receptor (Homo sapiens) (P04150 whole entry, looked up): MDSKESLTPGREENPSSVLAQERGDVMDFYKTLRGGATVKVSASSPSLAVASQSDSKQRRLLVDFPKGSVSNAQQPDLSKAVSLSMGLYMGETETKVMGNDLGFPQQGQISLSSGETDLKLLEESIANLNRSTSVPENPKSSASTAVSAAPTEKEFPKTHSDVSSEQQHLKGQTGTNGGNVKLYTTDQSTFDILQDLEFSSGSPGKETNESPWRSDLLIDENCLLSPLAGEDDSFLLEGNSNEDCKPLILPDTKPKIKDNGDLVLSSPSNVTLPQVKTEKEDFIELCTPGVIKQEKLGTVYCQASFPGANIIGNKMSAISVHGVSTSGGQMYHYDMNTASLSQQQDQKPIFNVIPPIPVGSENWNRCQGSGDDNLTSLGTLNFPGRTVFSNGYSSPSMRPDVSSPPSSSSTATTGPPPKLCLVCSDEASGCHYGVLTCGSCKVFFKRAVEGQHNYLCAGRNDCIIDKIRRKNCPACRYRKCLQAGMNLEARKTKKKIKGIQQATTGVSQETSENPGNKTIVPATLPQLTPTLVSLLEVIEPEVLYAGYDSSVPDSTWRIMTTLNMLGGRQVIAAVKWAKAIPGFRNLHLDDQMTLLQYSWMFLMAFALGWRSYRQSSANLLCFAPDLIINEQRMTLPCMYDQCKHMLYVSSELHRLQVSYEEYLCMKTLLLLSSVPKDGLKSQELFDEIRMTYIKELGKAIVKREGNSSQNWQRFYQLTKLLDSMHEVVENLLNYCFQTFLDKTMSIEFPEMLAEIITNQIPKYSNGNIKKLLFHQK
Compound,Potency [1],Potency [2],Potency [3],outcome [4],Potency [5],Potency [6],outcome [7],outcome [8],Potency [9],outcome [10],outcome [11],outcome [12],Potency [13],Potency [14],Potency [15],Potency [16],Potency [17],Potency [18],Potency [19]
CNC(=O)/C=C(\C)OP(=O)(OC)OC,inactive,inactive,inactive,inactive,inactive,inactive,inactive,inactive,inactive,inactive,inactive,inactive,inactive,inactive,inactive,inactive,inactive,–,–
COC(=O)/C=C(\C)OP(=O)(OC)OC,inactive,inactive,inactive,–,inactive,inactive,inactive,inactive,inactive,inactive,inactive,inactive,–,inactive,inactive,inactive,–,–,–
CNC(=O)O/N=C(\C)C(C)S(C)(=O)=O (stereo unspecified),inactive,inactive,inactive,inactive,inactive,inactive,–,inactive,inactive,inactive,inactive,inactive,inactive,inactive,inactive,inactive,inactive,inactive,–
Brc1ccc(Oc2ccc(Br)cc2Br)c(Br)c1,inactive,inactive,inactive,inactive,inactive,inactive,inactive,–,inactive,inactive,inactive,inactive,inactive,inactive,inactive,–,–,inactive,–
Nc1nc(N)c(N)c(N)n1,inactive,inactive,–,inactive,31.6 µM (active),–,inactive,–,–,–,inactive,inactive,–,–,–,–,–,inactive,8.68 µM (active)
CCC(OC(C)=O)C(CC(C)NC)(c1ccccc1)c1ccccc1 (stereo unspecified),inactive,69.2 µM (active),–,inactive,inactive,inactive,inactive,–,inactive,–,inactive,inactive,inactive,inactive,inactive,–,–,inactive,49 µM (active)
ClC1=C(Cl)[C@]2(Cl)[C@H]3[C@H]([C@@H]4C=C[C@H]3C4)[C@@]1(Cl)C2(Cl)Cl,inactive,30.6 µM (active) and 61.1 µM (active),inactive,inactive,inactive,inactive,–,–,inactive,inactive,inactive,inactive,inactive,inactive,inactive,–,–,inactive,–
CSC(=O)c1c(C(F)F)nc(C(F)(F)F)c(C(=O)SC)c1CC(C)C,inactive,inactive,inactive,–,inactive,inactive,inactive,inactive,inactive,inactive,inactive,inactive,inactive,–,inactive,inactive,–,–,–
C=CCOC(=O)c1ccccc1N,inactive,inactive,inactive,inactive,inactive,inactive,–,inactive,inactive,inactive,inactive,inactive,inactive,inactive,inactive,inactive,–,inactive,–
CC1(C)[C@H](/C=C2\CCSC2=O)[C@@H]1C(=O)OCc1coc(Cc2ccccc2)c1,inactive,inactive,–,–,inactive,inactive,inactive,inactive,inactive,inactive,inactive,inactive,inactive,inactive,inactive,inactive,–,9.69 µM (active),21.7 µM (active)
C=CC(=O)[O][Sn]([CH2]CCC)([CH2]CCC)[CH2]CCC,inactive,0.864 µM (active),–,inactive,inactive,inactive,inactive,inactive,inactive,inactive,inactive,inactive,inactive,–,inactive,–,–,1.93 µM (active),0.0863 µM (active)
CCCCN(CCCC)C(=S)S,inactive,inactive,inactive,inactive,inactive,inactive,–,inactive,inactive,inactive,inactive,inactive,inactive,inactive,inactive,inactive,–,inactive,–
Cc1c([N+](=O)[O-])c(C)c([N+](=O)[O-])c(C(C)(C)C)c1[N+](=O)[O-],inactive,inactive,–,inactive,inactive,inactive,–,inactive,inactive,inactive,inactive,inactive,inactive,inactive,inactive,inactive,inactive,inactive,15.4 µM (active)
O=S1(=O)OCC2C(CO1)C1(Cl)C(Cl)=C(Cl)C2(Cl)C1(Cl)Cl (stereo unspecified),inactive,inactive,–,inactive,inactive,inactive,inactive,inactive,inactive,inactive,inactive,inactive,inactive,inactive,inactive,inactive,17.4 µM (active),–,13.7 µM (active)
O=C(NC(=O)c1c(F)cccc1F)Nc1ccc(Oc2ccc(C(F)(F)F)cc2Cl)cc1F,inactive,–,inactive,inactive,inactive,inactive,–,inactive,inactive,inactive,–,inactive,inactive,inactive,inactive,–,–,–,–
O=[N+]([O-])c1cc(C(F)(F)F)c(Cl)c([N+](=O)[O-])c1Nc1ncc(C(F)(F)F)cc1Cl,inactive,27.3 µM (active),–,inactive,inactive,inactive,–,inactive,inactive,inactive,inactive,inactive,–,inactive,inactive,–,–,0.172 µM (active),–
